Experimental data published in publication PMC7819943, “Rice protein-binding microarrays: a tool to detect cis-acting elements near promoter regions in rice”.
Whole data set: some 35,000 sequences, median “fluorescence intensity (a.u.)” near 10,000, cut for the highest 2% near 52,000. For the sample, the highest values were picked, then their nearest neighbours and some sequences at random.

biological target: T1, OsWOX13 (Oryza sativa, UniProt Q5QMM3 1-267); test: protein-binding microarray (RPBM); PBS, 2% BSA, 51.3 ng/ul salmon testes DNA, 50 uM zinc acetate, 200 nM TF, 25 C, 1 h; high values mean tight binding; details: protein: recombinant; tags: N-terminal polyhistidine and DsRed monomer fusion (pET32a); label: CyDye5-dUTP incorporated in the synthesized complementary strand; 3' TTTTT single-stranded linker to array surface; dsDNA, one strand shown
T1 sequence: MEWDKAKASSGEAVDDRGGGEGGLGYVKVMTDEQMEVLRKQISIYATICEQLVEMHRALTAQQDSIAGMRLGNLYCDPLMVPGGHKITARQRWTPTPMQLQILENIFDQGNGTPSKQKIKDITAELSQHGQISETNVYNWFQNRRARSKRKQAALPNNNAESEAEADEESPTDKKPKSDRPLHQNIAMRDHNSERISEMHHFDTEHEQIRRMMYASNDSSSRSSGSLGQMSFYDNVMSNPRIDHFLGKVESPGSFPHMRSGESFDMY
Outline: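 The binding signal for each feature is its fluorescence intensity in arbitrary units. An Axon 4000B scanner was used to read a custom Agilent array that had been made double-stranded with Cy5-dUTP primer extension, blocked with 2% BSA, incubated at 25 °C for 1 h with 200 nM protein in PBS, 2% BSA, salmon testes DNA and 50 µM zinc acetate, and washed. The protein was an N-terminal polyhistidine–DsRed transcription factor fusion from E. coli BL21-CodonPlus, purified on Ni–NTA.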

Sequence | binding signal
ACTTGATTGAAATCGAAGCATCTGTTTTCGCGTGTTTGAGCGGAGTCACCTAGTGCAG | 59900 fluorescence intensity (a.u.)
ATATGATTAATATTTTATGCGATTAATATTTTATGCGTGACGGAGTCACCTAGTGCAG | 41400 fluorescence intensity (a.u.)
AAACTTTAATTTATCAACCATAAAAGAAACAATTAGAAGGCGGAGTCACCTAGTGCAG | 6940 fluorescence intensity (a.u.)
TGTGTTCTTGATTTGTGTTGTGTTTGTAGATCGTAGTTTGCGGAGTCACCTAGTGCAG | 10200 fluorescence intensity (a.u.)
AAGGATTAGATATGATTCAATCTTTTGGTTCAAAGTTCTTCGGAGTCACCTAGTGCAG | 6590 fluorescence intensity (a.u.)
GAGAAATGGTAATTTAGCATGCTTATATATTGAGGTTTAGCGGAGTCACCTAGTGCAG | 8510 fluorescence intensity (a.u.)
TTAAGTAATTAAGAGGTGATAGTTAATTTATGCATGCATGCGGAGTCACCTAGTGCAG | 30400 fluorescence intensity (a.u.)
TACCTTAATTTATTGATTGCACTCTTGTTCTCACACGGTTCGGAGTCACCTAGTGCAG | 53200 fluorescence intensity (a.u.)
GCTTAATTAATTGATTCAGAAAATAAAATAGTGAAATAACCGGAGTCACCTAGTGCAG | 33400 fluorescence intensity (a.u.)
GTATAAATTTGGACAGATTGTGATTAGATTTATAGTCCTACGGAGTCACCTAGTGCAG | 29800 fluorescence intensity (a.u.)
CAAATTGGTGGGTGATTGCTAATTTATAACTGTTCGTATTCGGAGTCACCTAGTGCAG | 64100 fluorescence intensity (a.u.)
TTGTCCATCACAATTGCTAATTAACTAAGACACCCTTCCTCGGAGTCACCTAGTGCAG | 21100 fluorescence intensity (a.u.)
GCACTAGTGATTGGAACAATATTAATTTCAGAAACATTGCCGGAGTCACCTAGTGCAG | 32700 fluorescence intensity (a.u.)
CTCCTTACAAATTTTGAAGATAATTTCGTAACACTTGGGGCGGAGTCACCTAGTGCAG | 7610 fluorescence intensity (a.u.)
AGGTGATCATGCAAGGTAGTCAACAGTGTACTGCTAGTTACGGAGTCACCTAGTGCAG | 53800 fluorescence intensity (a.u.)
GGCGACAAGACAGATAGACAGAAGCCATTCATATCGAACCCGGAGTCACCTAGTGCAG | 5190 fluorescence intensity (a.u.)
CCAAGCAAATAATCCGATAGATTGAATCGGTGAGTTACCACGGAGTCACCTAGTGCAG | 9630 fluorescence intensity (a.u.)
AGTTTCATTAAATTTAATATTAAACATATTTTGATAATATCGGAGTCACCTAGTGCAG | 5680 fluorescence intensity (a.u.)
CTCAAATTATTGTTAAACCTTCATATAAATCGACCCCAATCGGAGTCACCTAGTGCAG | 7650 fluorescence intensity (a.u.)
TCCACAATTTGCTAATCATATTTCTGTTGATAATGATAATCGGAGTCACCTAGTGCAG | 7820 fluorescence intensity (a.u.)
AAAATTGACTAGAGTGCTCTCACAAAATAAACTAGAGAGACGGAGTCACCTAGTGCAG | 7000 fluorescence intensity (a.u.)
GCCTAATTGCTTAATTAGCAGCCAACGGATTCGATTGATCCGGAGTCACCTAGTGCAG | 53900 fluorescence intensity (a.u.)
ATAAATGGGCTATTAGATTGACTATAAATGATTTGGAGCCCGGAGTCACCTAGTGCAG | 57100 fluorescence intensity (a.u.)
TCCACTCAATCTTCTGTTTCTATTTCCCCGTAATCGAAGCCGGAGTCACCTAGTGCAG | 4630 fluorescence intensity (a.u.)
TGAAATTATTAGCAGGGTTTTAAATCTTCTGTTATAGCTGCGGAGTCACCTAGTGCAG | 4040 fluorescence intensity (a.u.)

Sequence | binding signal
AATGGGAACTAATGGGCCGGATTGACTACTTTGCTACATTCGGAGTCACCTAGTGCAG | 3240 fluorescence intensity (a.u.)
TATCTACTAATTTAACTTATAAATGGGTTTATGGGTTGACCGGAGTCACCTAGTGCAG | 11200 fluorescence intensity (a.u.)
CTGTACTGATTGTTCACGGGTCGTTTCCGCACTATGGAACCGGAGTCACCTAGTGCAG | 27900 fluorescence intensity (a.u.)
CACATACTATACTACATTAATTATATTCTGATGAAATCCGCGGAGTCACCTAGTGCAG | 4130 fluorescence intensity (a.u.)
ATGTCGACATACGTAATTAATGTACACTCAGAACATGTCGCGGAGTCACCTAGTGCAG | 4870 fluorescence intensity (a.u.)
TTGACTTGTACATAGTAATGATTGGCAGGTAATGACGTACCGGAGTCACCTAGTGCAG | 24100 fluorescence intensity (a.u.)
ATCTATCTATCTATCTATCTATCTATCTATCTATCTATCTCGGAGTCACCTAGTGCAG | 20600 fluorescence intensity (a.u.)
TCAAGCTGCTAATCAATTGATATCAACTATATTATGGAAACGGAGTCACCTAGTGCAG | 14600 fluorescence intensity (a.u.)
TCATAACTATTTTAATTGACATACAAACAATGAGGCGGCACGGAGTCACCTAGTGCAG | 58300 fluorescence intensity (a.u.)
TTTTGCTTGATTGGTGGTCTGATGTATTTGATGAGTGCGACGGAGTCACCTAGTGCAG | 31300 fluorescence intensity (a.u.)
TGAGAGTGGCATTTAATTGAATCCTATTATGATGGTGGCACGGAGTCACCTAGTGCAG | 16100 fluorescence intensity (a.u.)
CTTTAAATTTTAACTTTTGCATTGGCTTATTAGACCAACTCGGAGTCACCTAGTGCAG | 4620 fluorescence intensity (a.u.)
GTATGGATCACCTGATTAATTGGGCCGTCGTTCCATTCCCCGGAGTCACCTAGTGCAG | 9310 fluorescence intensity (a.u.)
TATGTAATTATTATTTATTTTATTGTGATTTGATTCATCACGGAGTCACCTAGTGCAG | 31400 fluorescence intensity (a.u.)
GGTTGGATGGTTGGATTTGATGTGGATTTGAATTGTTATGCGGAGTCACCTAGTGCAG | 7890 fluorescence intensity (a.u.)
GGTCGATCCATCGATTGATGGATCAATAATGCAAGCAAGCCGGAGTCACCTAGTGCAG | 5030 fluorescence intensity (a.u.)
CATTATTGATTGATTGATTCGCAGATTCGCCGCTGCCACCCGGAGTCACCTAGTGCAG | 57200 fluorescence intensity (a.u.)
CTCCTAATTTAGTCACTTATGGAGCTCTGATAGCTGGATGCGGAGTCACCTAGTGCAG | 14200 fluorescence intensity (a.u.)
GTTAATGATTAATTAGAGCATTTGTTGTCTCAACTATTGTCGGAGTCACCTAGTGCAG | 58600 fluorescence intensity (a.u.)
TATAAAATTATAGATAATATAACATGTTTGCATGATGTTTCGGAGTCACCTAGTGCAG | 5670 fluorescence intensity (a.u.)
GCCCACTCATAATTTCTCCCTTGATTTGTAAAGAAATAAGCGGAGTCACCTAGTGCAG | 16000 fluorescence intensity (a.u.)
ATGAATAAGCTATTAGATTGACTATAGATAAATTGGAGCTCGGAGTCACCTAGTGCAG | 18200 fluorescence intensity (a.u.)
TCTAATTACTTATTAATTAATTGATTTAATTAAATTAATCCGGAGTCACCTAGTGCAG | 40400 fluorescence intensity (a.u.)
GCACTGATTGAATTGAACTGTATAGAACAAAATGAAATTTCGGAGTCACCTAGTGCAG | 19600 fluorescence intensity (a.u.)
